MsrA inh: bovine MsrA enzyme inhibitors, primary screen, biochemical, absorbance, HTS | 360,000 compounds, 0.75% hits | purified bovine MsrA, absorbance read-out | inhibition, % at 15.5 µM | AID 651718, 2012; in the data active means inhibition above about 4.5%
Mot1-301 SUMO: yeast Mot1-301 growth rescue at high temperature, primary screen, SUMOylation pathway inhibitor project, S. cerevisiae, ATP luminescence, 38.5C | S. cerevisiae Mot1-301 growth rescue; percent above DMSO median, 100 means doubled | growth rescue, % at 18.8 µM | 320,000 compounds, 1% hits;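 active means every valid replicate shows activation above 250% relative to neutral control wells; inactive means the rest, any valid replicate at or below 250%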
PKA-R1A act: activators of PKA-R1A holoenzyme, primary screen, biochemical, fluorescence polarization, Cy5-IP20, bovine R1A, mouse PKAc; 340,000 compounds, 0.083% hits; cAMP-dependent protein kinase type I-alpha regulatory subunit (Bos taurus) + …; activation, % at 11.4 µM; AID 504707, 2011; PKA-R1A dissociation; scaled: DMSO 0%, 113 µM cGMP 100%;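 active means percent activation above the mean of all tested compounds plus 3 SD, cut at about 19% in these data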;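 further: higher means more PKAc released from R1A so a rise in polarization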
PKA-R2B act: activators of PKA-R2B holoenzyme, primary screen, biochemical, fluorescence polarization, Cy5-IP20, human; cAMP-dependent protein kinase catalytic subunit beta (Homo sapiens) + cAMP-dependent …; PKA-R2B holoenzyme dissociation; R2B truncated from residue 108, S112A mutant; 0% DMSO only, 100% 113 µM cGMP; activation, % at 11.4 µM; 340,000 compounds, 0.079% hits; AID 504700, 2011;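 active means activation above a cutoff set at the mean over all compounds plus 3 SD, cut at about 18% in these data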;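 further: higher means more holoenzyme dissociation and a rise in polarization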
Target sequence (P31323 whole entry, looked up, other chains not shown, the tested form may be a part): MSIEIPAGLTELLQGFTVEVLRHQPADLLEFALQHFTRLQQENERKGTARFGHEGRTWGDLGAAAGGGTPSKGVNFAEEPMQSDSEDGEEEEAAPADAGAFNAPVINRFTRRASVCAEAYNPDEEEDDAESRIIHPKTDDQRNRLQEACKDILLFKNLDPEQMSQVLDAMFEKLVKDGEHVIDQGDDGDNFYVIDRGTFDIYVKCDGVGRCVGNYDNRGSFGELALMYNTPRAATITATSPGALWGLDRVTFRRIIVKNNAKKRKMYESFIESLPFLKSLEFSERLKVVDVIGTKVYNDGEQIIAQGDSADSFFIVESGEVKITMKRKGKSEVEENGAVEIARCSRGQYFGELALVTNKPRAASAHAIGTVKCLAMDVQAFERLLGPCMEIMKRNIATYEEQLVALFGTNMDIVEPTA
MsrA act: bovine MsrA enzyme activators, primary screen, biochemical, absorbance, HTS; Methionine sulfoxide reductase A (Bos taurus); purified bovine MsrA, absorbance read-out; activation, % at 10.6 µM; 360,000 compounds, 0.3% hits; AID 602163, 2012; in the data active means activation above about 7.5%
Yeast Mot1 SUMO: growth restoration of Mot1-301 yeast on galactose, dose response, SUMO pathway inhibitor project, whole organism, S. cerevisiae, ATP luminescence, cherry-picked samples. shares compounds with Mot1-301 SUMO. 2,300 tested, under 10 active. S. cerevisiae Mot1-301 galactose growth, 24 h; -100 = growth of slx-deleted rescue strain. AID 493004, 2010. growth activity, percent, % at 42 µM;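 active means Signal drops as the depositor expects, and the fitted half-maximal dose is no more than ten times the top valid tested dose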;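 further: more negative values mean stronger growth rescue toward the control strain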
Each line names hits and unclear results; the compound was inactive in the other large screens (follow-up assays come after a bar, where shown). Shown are actives, neighbours in structure and some others; about 2% of the full set was active somewhere.

O=c1c2cc(C(F)(F)F)ccc2sn1-c1ccccc1	none (no result: Mot1-301 SUMO)
CCOC(=O)C1CCN(C(=O)c2ccc3c(c2)NC(=O)/C(=C/c2ccccc2)S3)CC1	Mot1-301 SUMO 405 | Yeast Mot1 SUMO inactive
CCS(=O)c1ccccc1C(=O)O (stereo unspecified)	Mot1-301 SUMO 392 | Yeast Mot1 SUMO inactive
COc1cc(F)ccc1Oc1cccc2c1S(=O)(=O)N(C1CC1)C[C@@H](COCc1ccccc1)O2	none (no result: Mot1-301 SUMO, PKA-R1A act, PKA-R2B act, MsrA act)
COc1ccc2nc(NC(=O)c3cc(S(=O)(=O)N4CCOCC4)ccc3C)sc2c1	Mot1-301 SUMO 528.9 | Yeast Mot1 SUMO inactive
O=C(NCc1ccccc1)c1cccc(COc2ccc(Cl)cc2)c1	Mot1-301 SUMO active | Yeast Mot1 SUMO inactive
COc1ccc(N2CCN(C3CCCN(Cc4cccc(OC)c4)C3)CC2)cc1 (stereo unspecified)	Mot1-301 SUMO 667 | Yeast Mot1 SUMO inactive
CC(C)OP(=O)(OC(C)C)C(Nc1ccccc1)c1ccc2c(c1)OCO2 (stereo unspecified)	none
Oc1c(Br)cc(Br)cc1C=Nc1ccc2[nH]ncc2c1	Mot1-301 SUMO 359.7 | Yeast Mot1 SUMO inactive
O=C(N=C1SC2CS(=O)(=O)CC2N1c1ccc(F)c(Cl)c1)C1CC1 (stereo unspecified)	Mot1-301 SUMO 518 | Yeast Mot1 SUMO inactive
Nc1ccn([C@@H]2O[C@H](C(=O)N[C@H](Cc3ccccc3)C(=O)N3CCN(C(=O)N4CCOCC4)CC3)[C@@H](O)[C@H]2O)c(=O)n1	none (no result: Mot1-301 SUMO, PKA-R1A act, PKA-R2B act, MsrA act)
COc1ccc(NC2CCCN(C(=O)CCc3scnc3C)C2)cc1 (stereo unspecified)	Mot1-301 SUMO 439 | Yeast Mot1 SUMO inactive
COc1cc2c(=O)n(CCC(=O)NCC3CCCO3)c(=O)n(CC(=O)Nc3ccccc3C)c2cc1OC (stereo unspecified)	Mot1-301 SUMO 444.2 | Yeast Mot1 SUMO inactive
CCCCCCCCc1nc(SCC(C)=O)n[nH]1	Mot1-301 SUMO 699 | Yeast Mot1 SUMO inactive
CN1CC2(C)OC(=O)C(Cl)=C2CC1c1ccccc1 (stereo unspecified)	Mot1-301 SUMO 431 | Yeast Mot1 SUMO inactive
Cc1cc(C(F)F)n2ncc(C(=O)NCCc3ccc(Cl)cc3)c2n1	Mot1-301 SUMO 540 | Yeast Mot1 SUMO inactive
COc1ccc(N2CCN(C(=O)Cn3nnc(-c4ccc(OC)c(OC)c4)n3)CC2)cc1	Mot1-301 SUMO 385.1 | Yeast Mot1 SUMO inactive
Cc1ccccc1C(=O)N(C)[C@H]1C[C@H]2c3[nH]c4c(-c5ccc6c(c5)OCO6)cccc4c3CCN2C(=O)[C@H]1[C@H](C)O	none (no result: Mot1-301 SUMO, PKA-R1A act, PKA-R2B act, MsrA act)
Cc1nc2ccc(NC(=O)c3ccc(S(=O)(=O)N4CCOCC4)cc3)cc2s1	Mot1-301 SUMO active | Yeast Mot1 SUMO inactive
Cn1cc(CCNCc2cn[nH]c2-c2ccc(-c3ccccc3)cc2)cn1	none
Cc1ccc(SC[C@H](C)CN2CCC(NC(=O)OCc3ccccc3)CCC2=O)cc1 (stereo partly specified)	none (no result: Mot1-301 SUMO, PKA-R1A act, PKA-R2B act)
C[C@@H]1CN([C@@H](C)CO)C(=O)CCCn2nncc2CO[C@@H]1CN(C)S(=O)(=O)c1ccc(Oc2ccccc2)cc1	none (no result: Mot1-301 SUMO)
O=C(NCC1CCN(Cc2ccccc2Cl)CC1)Nc1ccccc1F	Mot1-301 SUMO 606 | Yeast Mot1 SUMO inactive
CCC(C)(C)NC(=O)C(c1ccncc1)N(C(=O)c1sc(C)nc1C)c1ccc(F)cc1 (stereo unspecified)	none
CCCCNC(=O)C[C@H]1C[C@@]2(C(=O)OC)C(=C[C@H](C3CCCC3)O[C@@H]2C)N(Cc2ccccc2)C1=O	none (no result: Mot1-301 SUMO, PKA-R1A act, PKA-R2B act, MsrA act)
CC(C)n1c(CN(C)c2ccccc2)nc2ccccc21	Mot1-301 SUMO 875 | Yeast Mot1 SUMO inactive
O=C(c1ccc(F)cc1)C(CN1CCOCC1)c1ccccc1 (stereo unspecified)	Mot1-301 SUMO 372 | Yeast Mot1 SUMO inactive
NC(=O)C1CCN(Cc2nc3cc(Cl)ccc3c(=O)[nH]2)CC1	none
Cc1ccc(-c2ccc(/C=C3/NC(=O)NC3=O)o2)cc1[N+](=O)[O-]	none (no result: Mot1-301 SUMO)
Cc1ccc(S(=O)(=O)NCC(=O)OCC(=O)c2ccc(Br)s2)cc1	Mot1-301 SUMO 746.6 | Yeast Mot1 SUMO inactive
COC(=O)c1cc2c(c3c4cc(F)ccc4n(S(=O)(=O)c4ccc(C)cc4)c13)C(=O)N(Cc1ccccc1OC)C2	none (no result: Mot1-301 SUMO, PKA-R1A act, PKA-R2B act, MsrA act)
CCc1n[nH]c2c1/C(=N\O)CC(C)(C)C2	none
Cc1ccc(C(=O)Nc2nnc([C@H]3C[C@H](O)[C@@H](CO)O3)s2)cc1	none (no result: Mot1-301 SUMO, PKA-R1A act, PKA-R2B act)
O=S(=O)(c1cc(Cl)ccc1Br)N1CCCCC1	none
Fc1cccc(F)c1-c1nc(-c2ccncc2)no1	Mot1-301 SUMO 952 | Yeast Mot1 SUMO inactive
COC(=O)[C@]12C[C@H](CC(=O)NCCCCc3ccccc3)C(=O)N(Cc3ccc4c(c3)OCO4)C1=C[C@H](COCc1ccccc1)O[C@@H]2C	none (no result: Mot1-301 SUMO, PKA-R1A act, PKA-R2B act, MsrA act)
O=C(Nc1nnc(SCc2ccccc2)s1)c1cccs1	none
CCc1nnc(NC(=O)CSc2ccc(-c3ccc(-n4cccn4)cc3)nn2)s1	Mot1-301 SUMO 781 | Yeast Mot1 SUMO inactive
CN1CC[C@@H]2CN(S(=O)(=O)c3ccccc3)[C@H](c3ccccc3Br)C[C@@H]21	none (no result: Mot1-301 SUMO, PKA-R1A act, PKA-R2B act, MsrA act)
Clc1cccc(CN2CCN(c3ncc(Cc4ccccc4)cn3)CC2)c1Cl	none (no result: Mot1-301 SUMO, PKA-R1A act, PKA-R2B act, MsrA act)
CS(=O)(=O)C1=NSC2=NC(=O)/C(=C\c3ccc(OS(=O)(=O)c4ccccc4)cc3)C(=N)N21	Mot1-301 SUMO 399 | Yeast Mot1 SUMO inactive
COC(=O)[C@@]12C[C@@H](CC(=O)NCc3cccc4ccccc34)C(=O)N(Cc3ccco3)C1=CCC(C)(C)C2	none (no result: Mot1-301 SUMO, PKA-R1A act, PKA-R2B act, MsrA act)
O=C(COc1ccccc1Cl)c1ccc[nH]1	Mot1-301 SUMO 788 | Yeast Mot1 SUMO inactive
CCOC(=O)C(CNc1ccc(OCc2ccccc2)cc1)NC(=O)c1ccccc1 (stereo unspecified)	none (no result: Mot1-301 SUMO, PKA-R1A act, PKA-R2B act, MsrA act)
Oc1c(Br)cc(Br)cc1C=Nc1cccnc1	Mot1-301 SUMO 481.1 | Yeast Mot1 SUMO inactive
Cc1cc(C)cc(-n2ncc3c2CCCC3NC(=O)c2cc(C)[nH]n2)c1 (stereo unspecified)	Mot1-301 SUMO 641 | Yeast Mot1 SUMO inactive
Cc1nc2sc(C(c3ccccc3)N3CCC(O)CC3)c(O)n2n1 (stereo unspecified)	Mot1-301 SUMO active | Yeast Mot1 SUMO inactive
CNC(=S)NNC(=O)c1ccc(=O)n(Cc2ccc(Cl)cc2Cl)c1	none
Nc1[nH]c(C(=O)c2ccccc2)c(-c2ccccc2C(F)(F)F)c1C(=O)c1c[nH]c2ccccc12	none (no result: Mot1-301 SUMO, PKA-R1A act, PKA-R2B act, MsrA act)
O=C(Nc1ccccn1)c1ccc(CN(c2ccccc2)S(=O)(=O)c2ccccc2)cc1	Mot1-301 SUMO 504.8 | Yeast Mot1 SUMO inactive
CC(C)(C)NC(=O)NC(=O)CN1CCN(S(=O)(=O)c2ccc3c(c2)OCCO3)CC1	Mot1-301 SUMO 988 | Yeast Mot1 SUMO inactive
O=c1[nH]nc(Cc2ccc(-c3ccccc3Cl)o2)c2ccccc12	Mot1-301 SUMO 360 | Yeast Mot1 SUMO inactive
CCOC(=O)/C(C#N)=C1/C=Nc2ccccc2N1	none
